Screening results as filed in PubChem BioAssay.
Most compounds without a hit are left out; they make up all but 6.6% or so of the library.
KB-V1 MDR tox = qHTS assay for MDR1-selective chemotherapeutics: Primary screen using the drug-selected MDR subline cells KB-V1; KB-V1 MDR cells viability, CellTiter-Glo, 72 h; Potency, µM (doses to about 46.1 µM), actives largely listed as cytotoxic; 400,000 tested, 3.4% active; AID 1347076, 2019; note: nearly all actives have a fitted effect of over 60% in size
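In this primary screen, KB-V1 cells overexpressing P-gp are incubated with library compounds (lowest to highest concentration) for 72 h at 37 degrees C before a luminescent ATP viability read.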
SW480 rereplic = A quantitative high throughput screen for small molecules that induce DNA re-replication in SW480 colon adenocarcinoma cells; SW480 DNA re-replication, Hoechst DNA content imaging, 48 h; Potency, µM (titrated, usually from 46.1 µM), usual class: activators; 340,000 tested, 1.8% active; note: nearly all actives have a fitted effect of over 55% in size
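Quantitative HTS format with DMSO vehicle controls; 48 hr drug incubation at 37 C, then 40 min Hoechst staining and scanning imager measurement at 405 nm excitation.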
KB-3-1 tox = qHTS assay for MDR1-selective chemotherapeutics: Primary screen using the parental adenocarcinoma cell KB-3-1 | 400,000 tested, 1.4% active | Potency, µM (top dose mostly 46.1 µM), actives largely listed as cytotoxic | KB-3-1 viability, CellTiter-Glo ATP luminescence, 72 h; note: nearly all actives have a fitted effect of over 60% in size
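KB-3-1 cells, DMEM (no phenol red) + 10% FBS; compound by pin transfer, 72 h, 37 °C. Readout: CellTiter-Glo luminescence after 10 min. Data normalized, curve-fitted.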
TSG101-PTAP inh = qHTS Assay for Iinhibitors of HIV-1 Budding by Blocking the Interaction of PTAP/TSG101; Fluorescence polarization, FITC-PTAP peptide / Tsg101 binding; Potency, µM (doses to about 115 µM), usual class: inhibitors; 340,000 tested, under 10 active; AID 493005, 2010; active = well fitted inhibition curve with a large enough effect in the main read-out, with a control signal flat, not every such curve was filed as active; inconclusive = small, poorly fitted or top-dose-only effect, or effect the other way, or a change in a side signal; inactive = no such curve, though single readings can be large or run the other way
Target sequence (Q99816 whole entry, looked up): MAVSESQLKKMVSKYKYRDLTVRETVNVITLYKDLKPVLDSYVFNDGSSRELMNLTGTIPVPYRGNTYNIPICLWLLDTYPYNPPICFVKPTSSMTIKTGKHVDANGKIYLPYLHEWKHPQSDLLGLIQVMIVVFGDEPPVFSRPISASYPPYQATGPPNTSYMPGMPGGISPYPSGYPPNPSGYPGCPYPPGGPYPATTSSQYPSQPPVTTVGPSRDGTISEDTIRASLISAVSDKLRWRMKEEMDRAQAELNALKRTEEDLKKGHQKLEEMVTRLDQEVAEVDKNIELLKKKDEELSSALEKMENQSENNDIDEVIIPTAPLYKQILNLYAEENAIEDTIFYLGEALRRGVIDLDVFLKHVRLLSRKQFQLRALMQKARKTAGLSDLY
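Tsg101 binding domain (10 uM final) was mixed with compound and a FITC-labeled PTAP peptide (50 nM final) in HEPES pH 7.5 buffer with NaCl, Tween 20, EDTA and TCEP; fluorescence polarization was read after 20 min at r.t.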
RGS4 inhibitor = Inhibitors of Regulator of G Protein Signaling (RGS) 4: qHTS; Regulator of G-protein signaling 4 (Homo sapiens), P49798; Transcreener GDP fluorescence polarization, RGS4-accelerated GTP hydrolysis; Potency, µM (titrated, usually from 114 µM), usual class: inhibitors; 390,000 tested, 0.039% active; AID 504845, 2011; note: nearly all actives have a fitted effect of over 75% in size
Target sequence (P49798 whole entry, looked up): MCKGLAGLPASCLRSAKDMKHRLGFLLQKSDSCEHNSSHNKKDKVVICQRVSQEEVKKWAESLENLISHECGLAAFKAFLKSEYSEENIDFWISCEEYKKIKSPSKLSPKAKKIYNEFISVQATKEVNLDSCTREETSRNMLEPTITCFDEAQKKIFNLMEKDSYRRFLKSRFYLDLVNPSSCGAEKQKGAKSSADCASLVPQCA
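MLSMR compounds (23 nl, pin-transferred) preincubated 10 min at room temperature with a 500nM (2x) first reagent, then RGS4 at 900nM (2x) plus Transcreener GDP mix added; fluorescence polarization (620/688 nm) read before and after 90 min at 30 °C.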
MCF10A rerep = A quantitative high throughput screen for small molecules that induce DNA re-replication in MCF 10a normal breast cells. 350,000 tested, 2.9% active. Potency, µM (highest dose often 46.1 µM), usual class: activators. MCF 10A DNA re-replication, Hoechst nuclear intensity, 48 h. AID 624296, 2012; note: nearly all actives have a fitted effect of over 50% in size
A number is an active result; . = inactive; ? = inconclusive; / = not tested or not shown; [ ] = another dose, or the depositor's remark. Unless noted, calls come from the whole dose curve; as a rule, active = well fitted curve in the direction sought with a large enough effect; inconclusive = small, poorly fitted or top-dose-only effect, or another doubt; inactive = no such curve, though single readings can be large; an effect the other way counts as inactive or inconclusive.

SMILES	KB-V1 MDR tox	SW480 rereplic	KB-3-1 tox	TSG101-PTAP inh	RGS4 inhibitor	MCF10A rerep
O=C(O)c1ccc(-n2ncc(Cl)c(Cl)c2=O)cc1	?	/	.	/	/	/
O=C(O)/C=C\C(=O)Nc1ccccc1C#Cc1ccccc1	.	.	.	.	.	.
Cc1c(CN2CCN(CC(C)(C)C)C(CCO)C2)[nH]c2ccccc12 (configuration not stated)	.	.	.	.	.	.
COC(=O)N/N=C/c1cc(Cl)cc(Cl)c1OCc1ccc(F)cc1	23.1µM	?	.	.	.	.
O=C(Oc1c(-c2ccccc2)c(=O)n2c3c(cccc13)CC2)c1ccccc1	?	.	?	.	.	?
COc1ccccc1NC(=O)C1C2C=CC(C2)C1C(=O)NCc1cccnc1 (configuration not stated)	.	.	.	.	.	4.61µM
CS(=O)(=O)N(CC(=O)NCCSC1CCCCC1)c1ccc2c(c1)OCO2	18.4µM	.	.	.	.	.
Cc1ccc(NC(=O)c2cc(Cl)ccc2[N+](=O)[O-])cc1C	.	.	.	.	.	.
CC(=O)[C@]1(O)Cc2c(O)c3c(c(O)c2[C@@H](O[C@H]2C[C@H](N)[C@H](O)[C@H](C)O2)C1)C(=O)c1ccccc1C3=O	1.8µM	.	0.073µM	?	?	.
COc1ccc(C(=O)C[n+]2cc(Br)cc(Br)c2)cc1	.	/	.	/	/	/
Cc1ccc(N2C(=O)CSC23C(=O)N(Cc2ccccc2F)c2ccccc23)cc1F (configuration not stated)	10µM	/	?	/	.	/
COc1ccccc1CNc1nc2c(S(=O)(=O)c3ccccc3)nnn2c2ccc(Cl)cc12	.	/	.	/	.	/
CC(C)c1ccc(N2C(=O)CSC23C(=O)N(Cc2ccccc2)c2ccccc23)cc1 (configuration not stated)	12µM	/	?	/	.	/
Cc1ncoc1C(=O)NC1CCCc2c1cnn2-c1ccc(C(C)(C)C)cc1 (configuration not stated)	.	.	18.4µM	/	.	.
O=C(Nc1nc(-c2ccccc2)cs1)c1ccc(N2CCOCC2)c([N+](=O)[O-])c1	1.8µM	.	?	.	.	?
O=C(CCl)N1c2ccccc2Sc2ccc3ccccc3c21	?	/	.	/	/	/
CCOC(=O)c1cnc(Nc2nc3ccccc3o2)nc1C	.	?	11.2µM	.	.	.
C=CCN=C1N[C@@H](c2ccc(Br)cc2)C(C(=O)OC)=C(C)N1Cc1ccccc1	.	/	.	/	/	/
O=C(NC(=S)Nc1ccc(N2CCOCC2)cc1)c1ccco1	16.4µM	?	.	.	.	.
COc1ccccc1NC(=O)C(C)OC(=O)C1CC(=O)N(c2ccc3c(c2)OCCO3)C1 (configuration not stated)	.	.	.	28µM	.	.
COc1cccc(-c2nc(SCC(=O)NC3CCCC3)c(-c3ccc(F)cc3)[nH]2)c1	.	/	.	/	.	/
CCn1nc(NC(=O)COC)c2cc3cc(C)ccc3nc21	.	23µM	.	.	.	.
O=C1NC(c2ccccc2)N=C2Oc3ccccc3C=C12 (configuration not stated)	4.1µM	?	1.3µM	.	.	?
COc1ccc(CN2C(=O)CCC2(C)C(=O)NCc2cccnc2)c(OC)c1 (configuration not stated)	.	.	.	.	.	.
COc1cc2c(=O)c(C(=O)c3ccc(C)c(C)c3)cn(Cc3ccccc3F)c2cc1OC	?	/	?	/	.	/
SMILES	KB-V1 MDR tox	SW480 rereplic	KB-3-1 tox	TSG101-PTAP inh	RGS4 inhibitor	MCF10A rerep
Cn1cc(S(=O)(=O)N2CCCCCC2)cc1C(=O)N1CCN(c2cccc(C(F)(F)F)c2)CC1	21µM	/	?	/	.	/
COc1ccc(C2=CC(c3ccc(F)cc3)n3ncc(C(=O)Nc4ccc(C)cc4)c3N2)cc1 (configuration not stated)	.	/	?	/	.	/
Cc1cccc(N2CCN(C(=O)C3CCC(CNS(=O)(=O)c4cccs4)CC3)CC2)c1C (configuration not stated)	?	?	21µM	.	.	?
CC(C)Oc1cccc(-c2cc(C(=O)NN3CCOCC3)c3ccccc3n2)c1	.	.	.	.	.	?
COc1ccc(CCNC(=O)c2cc3c(=O)n4ccccc4nc3n(CC3CCCO3)c2=N)cc1 (configuration not stated)	.	.	.	.	.	?
CC(=O)/C(C#N)=C1\NC(=O)C(Cc2ccccc2)S1 (configuration not stated)	13µM	?	14.6µM	.	.	.
COC(=O)N1C(=O)[C@@](c2ccccc2)(C2CCCCC2)N1C(=O)OC	.	.[9.22 µM]	.	.	.	15µM
COC(=O)[C@@]1(Cc2ccc(OC)cc2)[C@H]2c3cc(C(=O)N4CCCC4)n(CCO)c3C[C@H]2CN1C(=O)c1ccccc1	.	.	.	/	.	.
COc1ccc(O)c(/C=N/NC(=O)c2c(C)nnn2-c2nonc2N)c1	.	7.3µM	.	.	.	.
COc1ccc(-c2nnc3ccc(SC(C(C)=O)C(C)=O)nn23)cc1OC	.	.	.	.	.	?
Cc1noc(C)c1CSCC(=O)Nc1cc(S(=O)(=O)N2CCCCC2)ccc1OC(C)C	.	.	.	.	.	.
COc1cccc(CNC(=O)c2c(O)nc3ccccn3c2=O)c1	23.1µM	/	.	/	.	/
CCn1c(=O)c2cc(C(=O)NCCCN3CCN(C)CC3)sc2c2ccccc21	.	/	.	/	.	/
CC(=O)O[C@H]1C(=O)[C@@]2(C)C([C@H](OC(=O)c3ccccc3)[C@]3(O)C[C@H](OC(=O)[C@H](O)[C@@H](NC(=O)c4ccccc4)c4ccccc4)C(C)=C1C3(C)C)[C@]1(OC(C)=O)CO[C@@H]1C[C@H]2O (some centres not stated)	?	2.06µM	0.058µM	.	.	?
COc1ccc(-c2oc3ccccc3c2C#Cc2cncn2C)cc1	?	?	.	/	.	18.4µM
C/C(=N\Nc1nc2ccccc2[nH]1)c1ccc2c(c1)OCCO2	?	.	?	.	.	.
COC(=O)[C@@]1(Cc2ccc(OC)cc2)[C@H]2c3cc(C(=O)N4CCCC4)n(Cc4ccc(C)c(F)c4F)c3C[C@H]2CN1C(=O)c1ccccc1	7.31µM	/	?	/	/	/
CCc1ccc(-n2nc(C)c3c(C)cc(=O)n(CC(=O)NCc4ccc(C)cc4)c32)cc1	.	/	.	/	.	/
COc1ccc(C(C(=O)NC2CCCCC2)N(C(=O)CCl)c2ccc(OC)cc2)cc1 (configuration not stated)	3.66µM	?	5.8µM	.	.	18.4µM
O=C(CCOc1ccccc1)N(Cc1cccnc1)c1nc2c(F)cc(F)cc2s1	/	/	/	/	.	/
NC(=O)CSc1nnc(-c2ccccn2)n1Cc1ccco1	.	.	.	.	.	.
